In PubChem BioAssay (Tox21):
Inconclusive results are not listed. Calls of active or inactive are those of the source. Calls follow the shape of the dose curve; as a rule, active = well fitted curve in the direction sought with a large enough effect in the repeat runs; inconclusive = weak or mixed curves; inactive = no such curve, though single readings can be large; an effect the other way counts as inactive or inconclusive.

Key:
[1] = qHTS RealTime-Glo MT Cell Viability Assay in HepG2 cells - 40 hour (AID 1224870); also: nearly all actives have a fitted effect of over 50% in size
How it was run: (§1)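 HepG2 cells (600/well) mixed with RealTime-Glo MT reagent, settled 5 h at 37 C/5% CO2 before compound addition. Nonlytic NanoLuc luminescence from viable-cell prosubstrate reduction read repeatedly during 40 h treatment at 37 C.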

[2] = A CellTox Green Cytotoxicity Assay to monitor cytotoxicity in HEK293 cells - 40 hour (AID 1224871); also: nearly all actives have a fitted effect of over 45% in size
How it was run: (§2)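 HEK293 cells, 600/well, were preincubated 5 hours and then exposed to compounds at 37 C for up to 40 hours. A cell-impermeant cyanine dye staining dead-cell DNA was read by fluorescence at 0, 8, 16, 24, 32 and 40 h time points.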

[3] = qHTS RealTime-Glo MT Cell Viability Assay in HEK293 cells - 16 hour (AID 1224872); also: top concentration of the series differs between compounds; nearly all actives have a fitted effect of over 50% in size
How it was run: (§3)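 Nonlytic real-time viability readout: viable cells convert prosubstrate to NanoLuc substrate, giving luminescence proportional to live cell number. HEK293, 600 cells/well, compound added after 5 h, continuous culture at 37 C.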

[4] = qHTS RealTime-Glo MT Cell Viability Assay in HepG2 cells - 8 hour (AID 1224873); also: nearly all actives have a fitted effect of over 55% in size
How it was run: as §1

[5] = qHTS RealTime-Glo MT Cell Viability Assay in HEK293 cells - 40 hour (AID 1224874); settings: RealTime-Glo luminescence; max response: hits give low values; also: nearly all actives have a fitted effect of over 50% in size
How it was run: (§4)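 600 cells/well were plated with the nonlytic NanoLuc/prosubstrate reagent, pre-incubated 5 h, then given 23 nL of compound in DMSO. Incubation at 37 C for 40 h, with luminescence from viable-cell-reduced substrate read repeatedly from 0 h.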

[6] = A CellTox Green Cytotoxicity Assay to monitor cytotoxicity in HEK293 cells - 24 hour (AID 1224875); also: series mostly up to about 77 µM; nearly all actives have a fitted effect of over 45% in size
How it was run: as §2

[7] = A CellTox Green Cytotoxicity Assay to monitor cytotoxicity in HepG2 cells - 16 hour (AID 1224876); also: nearly all actives have a fitted effect of over 45% in size
How it was run: (§5)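 HepG2 cells, 600/well, preincubated 5 h with CellTox Green dye, then exposed to Tox21 compounds in DMSO at 37 C for up to 40 h. Dead-cell DNA fluorescence read at the indicated time point.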

[8] = qHTS RealTime-Glo MT Cell Viability Assay in HepG2 cells - 32 hour (AID 1224877); also: nearly all actives have a fitted effect of over 55% in size
How it was run: (§6)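 Luminescence read-out: viable HepG2 cells reduce a prosubstrate to a NanoLuc substrate, giving a signal proportional to live cell number. Reads taken at 0, 8, 16, 24, 32 and 40 h of compound exposure at 37 C.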

[9] = A CellTox Green Cytotoxicity Assay to monitor cytotoxicity in HepG2 cells - 24 hour (AID 1224878); also: nearly all actives have a fitted effect of over 45% in size
How it was run: as §5

[10] = A CellTox Green Cytotoxicity Assay to monitor cytotoxicity in HepG2 cells - 40 hour (AID 1224879); also: nearly all actives have a fitted effect of over 40% in size
How it was run: as §5

[11] = qHTS RealTime-Glo MT Cell Viability Assay in HEK293 cells - 0 hour (AID 1224880)
How it was run: as §4

[12] = A CellTox Green Cytotoxicity Assay to monitor cytotoxicity in HEK293 cells - 32 hour (AID 1224881); also: nearly all actives have a fitted effect of over 40% in size
How it was run: as §2

[13] = A CellTox Green Cytotoxicity Assay to monitor cytotoxicity in HepG2 cells - 0 hour (AID 1224882); also: nearly all actives have a fitted effect of over 35% in size
How it was run: as §5

[14] = A CellTox Green Cytotoxicity Assay to monitor cytotoxicity in HepG2 cells - 32 hour (AID 1224883); also: nearly all actives have a fitted effect of over 50% in size
How it was run: as §5

[15] = A CellTox Green Cytotoxicity Assay to monitor cytotoxicity in HEK293 cells - 8 hour (AID 1224884); also: nearly all actives have a fitted effect of over 35% in size
How it was run: as §2

[16] = qHTS RealTime-Glo MT Cell Viability Assay in HepG2 cells - 16 hour (AID 1224885); also: nearly all actives have a fitted effect of over 50% in size
How it was run: as §6

[17] = qHTS RealTime-Glo MT Cell Viability Assay in HEK293 cells - 24 hour (AID 1224886)
How it was run: as §3

[18] = qHTS RealTime-Glo MT Cell Viability Assay in HEK293 cells - 8 hour (AID 1224887)
How it was run: as §4

[19] = A CellTox Green Cytotoxicity Assay to monitor cytotoxicity in HEK293 cells - 16 hour (AID 1224888); also: nearly all actives have a fitted effect of over 35% in size
How it was run: as §2

[20] = qHTS RealTime-Glo MT Cell Viability Assay in HepG2 cells - 0 hour (AID 1224889); also: nearly all actives have a fitted effect of over 50% in size
How it was run: as §6
% is scaled to controls: 0 for no effect and ±100 for the full control effect.

O=C(CC(=O)C(F)(F)F)c1ccccc1
inactive: Potency [1] | Potency [2] | Potency [3] | outcome [4] | max response [5] -4.62% | Potency [6] | Potency [7] | Potency [8] | Potency [9] | Potency [10] | outcome [11] | Potency [12] | Potency [13] | Potency [14] | Potency [15] | outcome [16] | Potency [17] | Potency [18] | Potency [19] | Potency [20]

CCNCCO
inactive: Potency [1] | Potency [2] | Potency [3] | outcome [4] | max response [5] 9.13% | Potency [6] | Potency [7] | Potency [8] | Potency [9] | Potency [10] | outcome [11] | Potency [12] | Potency [13] | Potency [14] | Potency [15] | outcome [16] | Potency [18] | Potency [19] | Potency [20]

Cc1cc2c(s1)Nc1ccccc1N=C2N1CCN(C)CC1
inactive: Potency [1] | Potency [2] | Potency [3] | outcome [4] | max response [5] 3.41% | Potency [6] | Potency [7] | Potency [8] | Potency [9] | Potency [10] | outcome [11] | Potency [12] | Potency [13] | Potency [14] | Potency [15] | outcome [16] | Potency [17] | Potency [18] | Potency [19] | Potency [20]

O=C(O)[C@@H](O)[C@H](O)[C@H](O)[C@@H](O)C(=O)O
inactive: Potency [1] | Potency [2] | Potency [3] | outcome [4] | max response [5] 0.215% | Potency [6] | Potency [7] | Potency [8] | Potency [9] | Potency [10] | outcome [11] | Potency [12] | Potency [13] | Potency [14] | Potency [15] | outcome [16] | Potency [17] | Potency [18] | Potency [19] | Potency [20]

CCCCC1CCC(=O)O1 (stereo unspecified)
inactive: Potency [1] | Potency [2] | Potency [3] | outcome [4] | max response [5] -3.25% | Potency [6] | Potency [7] | Potency [8] | Potency [9] | Potency [10] | outcome [11] | Potency [12] | Potency [13] | Potency [14] | Potency [15] | outcome [16] | Potency [17] | Potency [18] | Potency [19] | Potency [20]

Cc1c(N)cccc1N
inactive: Potency [1] | Potency [2] | Potency [3] | outcome [4] | max response [5] 12.2% | Potency [6] | Potency [7] | Potency [8] | Potency [9] | Potency [10] | outcome [11] | Potency [12] | Potency [13] | Potency [14] | Potency [15] | outcome [16] | Potency [17] | Potency [18] | Potency [19] | Potency [20]

Cc1ccc([N+](=O)[O-])cc1Cl
inactive: Potency [1] | Potency [2] | Potency [3] | outcome [4] | max response [5] 0.878% | Potency [6] | Potency [7] | Potency [8] | Potency [9] | Potency [10] | outcome [11] | Potency [12] | Potency [13] | Potency [15] | outcome [16] | Potency [17] | Potency [18] | Potency [19] | Potency [20]

O=C(O)c1ccccc1Nc1cc(Cl)ccc1C(=O)O
inactive: activity change, negative = cytotoxic [1] -5.11% [at 15.8 µM] | cytotoxicity increase [2] -12.4% [at 15.8 µM] | activity change, negative = cytotoxicity [3] 1.77% [at 15.8 µM] | viability change, negative = cytotoxic [4] 0.891% [at 15.8 µM] | max response [5] 2.59% | activity change [6] -4.95% [at 15.8 µM, hits give high values] | cytotoxicity increase [7] 1.42% [at 15.8 µM] | activity change, negative = cytotoxic [8] -8.29% [at 15.8 µM] | cytotoxicity [9] 9.31% [at 15.8 µM] | cytotoxicity increase [10] 28.2% [at 15.8 µM] | activity change, negative = cytotoxicity [11] -6.06% [at 15.8 µM] | cytotoxicity increase [12] -11.6% [at 15.8 µM] | cytotoxicity [13] -1.43% [at 15.8 µM] | cytotoxicity increase [14] 20.7% [at 15.8 µM] | cytotoxicity increase [15] -18.6% [at 15.8 µM] | activity change, negative = cytotoxic [16] 0.467% [at 15.8 µM] | activity change, negative = cytotoxicity [17] 7.65% [at 15.8 µM] | activity change, negative = cytotoxicity [18] -4.99% [at 15.8 µM] | activity change [19] -3.78% [at 15.8 µM, hits give high values] | activity change, negative = cytotoxicity [20] -2.93% [at 15.8 µM]

NC(=O)Cc1cccc(C(=O)c2ccccc2)c1N
inactive: Potency [1] | Potency [2] | Potency [3] | outcome [4] | max response [5] -24.1% | Potency [6] | Potency [7] | Potency [8] | Potency [9] | Potency [10] | outcome [11] | Potency [12] | Potency [13] | Potency [14] | Potency [15] | outcome [16] | Potency [18] | Potency [19] | Potency [20]

Cc1nnc(SCC2=C(C(=O)O)N3C(=O)[C@@H](NC(=O)Cn4cnnn4)[C@H]3SC2)s1
inactive: Potency [1] | Potency [2] | Potency [3] | outcome [4] | max response [5] 6.83% | Potency [6] | Potency [7] | Potency [8] | Potency [9] | Potency [10] | outcome [11] | Potency [12] | Potency [13] | Potency [14] | Potency [15] | outcome [16] | Potency [17] | Potency [18] | Potency [19] | Potency [20]

c1ccc(CN(CC2=NCCN2)c2ccccc2)cc1
inactive: Potency [1] | Potency [2] | Potency [3] | outcome [4] | max response [5] -19.9% | Potency [6] | Potency [7] | Potency [8] | Potency [9] | Potency [10] | outcome [11] | Potency [12] | Potency [13] | Potency [14] | Potency [15] | outcome [16] | Potency [17] | Potency [18] | Potency [20]

NC(Cc1ccc(F)cc1)C(=O)O (stereo unspecified)
inactive: activity change, negative = cytotoxic [1] -10.7% [at 6.97 µM] | cytotoxicity increase [2] 10% [at 6.97 µM] | activity change, negative = cytotoxicity [3] 1.36% [at 6.97 µM] | viability change, negative = cytotoxic [4] 1.3% [at 6.97 µM] | max response [5] 2.65% | activity change [6] 11.7% [at 6.97 µM, hits give high values] | cytotoxicity increase [7] 8.03% [at 6.97 µM] | activity change, negative = cytotoxic [8] -6.06% [at 6.97 µM] | cytotoxicity [9] 7.85% [at 6.97 µM] | cytotoxicity increase [10] 7.77% [at 6.97 µM] | activity change, negative = cytotoxicity [11] -1.64% [at 6.97 µM] | cytotoxicity increase [12] 12.7% [at 6.97 µM] | cytotoxicity [13] -0.531% [at 6.97 µM] | cytotoxicity increase [14] 8.52% [at 6.97 µM] | cytotoxicity increase [15] 17.5% [at 6.97 µM] | activity change, negative = cytotoxic [16] 2.23% [at 6.97 µM] | activity change, negative = cytotoxicity [17] -0.156% [at 6.97 µM] | activity change, negative = cytotoxicity [18] 1.39% [at 6.97 µM] | activity change [19] 17.7% [at 6.97 µM, hits give high values] | activity change, negative = cytotoxicity [20] 18.9% [at 6.97 µM]
